Results from paper PMC4336329 (PLoS ONE, 2015).
Out of some 310,000 compounds screened, about 14,000 (4.5%) showed an effect of 50% or more. The effect is printed as a negative number. The sample holds strong results, similar compounds and a random draw of the others, so the mix is not that of the screen.

Each compound was assayed against human ether-à-go-go-related gene (hERG) potassium channel (human, UniProt Q12809) (assay: primary screen, population patch clamp on CHO cells stably expressing hERG; higher = less effect of the substance).
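Also: peak tail current of the secondary pulse compared with the same well before compound.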

human ether-à-go-go-related gene (hERG) potassium channel, sequence (Q12809 whole entry, looked up): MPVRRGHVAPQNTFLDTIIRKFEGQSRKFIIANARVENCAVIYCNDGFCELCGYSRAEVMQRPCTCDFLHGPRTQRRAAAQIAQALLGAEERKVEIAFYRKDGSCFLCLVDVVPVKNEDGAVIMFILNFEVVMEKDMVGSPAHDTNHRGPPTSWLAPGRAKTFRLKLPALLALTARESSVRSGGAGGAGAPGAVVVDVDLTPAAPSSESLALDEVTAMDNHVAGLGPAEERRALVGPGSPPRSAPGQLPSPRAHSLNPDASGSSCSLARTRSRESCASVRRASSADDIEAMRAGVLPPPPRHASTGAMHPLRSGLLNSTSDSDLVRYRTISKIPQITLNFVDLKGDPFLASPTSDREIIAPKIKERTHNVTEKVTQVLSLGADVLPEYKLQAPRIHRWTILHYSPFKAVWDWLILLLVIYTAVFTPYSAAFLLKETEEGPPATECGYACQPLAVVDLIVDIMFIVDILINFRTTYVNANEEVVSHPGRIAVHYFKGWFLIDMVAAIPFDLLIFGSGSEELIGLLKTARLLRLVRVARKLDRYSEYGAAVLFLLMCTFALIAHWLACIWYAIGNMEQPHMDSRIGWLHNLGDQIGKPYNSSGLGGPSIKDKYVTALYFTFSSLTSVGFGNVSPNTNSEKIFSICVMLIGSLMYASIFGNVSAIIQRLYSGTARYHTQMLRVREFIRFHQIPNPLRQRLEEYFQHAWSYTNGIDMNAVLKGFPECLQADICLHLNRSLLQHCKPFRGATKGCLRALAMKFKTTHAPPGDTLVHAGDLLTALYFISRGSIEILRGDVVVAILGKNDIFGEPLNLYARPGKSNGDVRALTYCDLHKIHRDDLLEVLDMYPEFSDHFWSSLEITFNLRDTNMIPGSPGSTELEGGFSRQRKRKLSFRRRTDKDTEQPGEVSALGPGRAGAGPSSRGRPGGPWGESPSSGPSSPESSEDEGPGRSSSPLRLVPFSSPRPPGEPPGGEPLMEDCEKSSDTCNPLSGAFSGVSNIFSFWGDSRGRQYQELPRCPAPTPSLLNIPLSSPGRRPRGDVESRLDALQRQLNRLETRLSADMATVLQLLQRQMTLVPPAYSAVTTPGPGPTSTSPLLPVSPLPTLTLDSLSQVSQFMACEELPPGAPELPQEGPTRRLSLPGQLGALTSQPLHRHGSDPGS

Row | Compound | hERG current change (%, negative = inhibition) at 10uM [%]
1 | Cc1cccc(/C=N/NC(=O)Cc2ccc(Cl)cc2)c1O | 18.6
2 | O=C(Cn1ncc2c1-c1ccccc1OC2)N1CCN(Cc2ccc3c(c2)OCO3)CC1 | -61.3
3 | COc1ccccc1Oc1ccccc1[N+](=O)[O-] | 5.95
4 | COc1ccc(C(=O)N2CCC(O)(c3ccc(Cl)cc3)CC2)cc1OC | -51.9
5 | Cc1cc(C)n2cc(CSc3ncn[nH]3)nc2n1 | 0.809
6 | Cc1ccc(S(=O)(=O)N2CCN(CC(=O)Nc3ccc([N+](=O)[O-])cc3)CC2)cc1C | -76.9
7 | Brc1ccc2c(c1)C(OC1CN3CCC1CC3)c1ccccc1CS2.O=C(O)/C=C\C(=O)O (stereo not drawn) | -71.4
8 | CC(=O)Nc1ccc(S(=O)(=O)N(C)CC(=O)OCC(=O)N(C)C2CCS(=O)(=O)C2)cc1 (stereo not drawn) | 18.8
9 | CCCN1CCN(C(c2cc3cc(OCC)ccc3[nH]c2=O)c2nnnn2C2CCCCC2)CC1 (stereo not drawn) | -46.4
10 | Cc1ccc(CSc2ccc(S(=O)(=O)N3CCOCC3)cn2)cc1 | -10.2
11 | Cc1ccc2c(c1)C(c1ccccc1)N(C(=O)c1ccc(F)cc1)CC(=O)N2 (stereo not drawn) | -6.99
12 | CC(=O)N1N=C(C)CC1c1ccc(OCc2ccccc2)cc1 (stereo not drawn) | -15.5
13 | O=C(NCc1cccs1)c1ccc(CS(=O)Cc2cccc(Cl)c2)o1 (stereo not drawn) | -39.6
14 | CCOc1cc(CN2CCCC(N3CCc4ccccc4C3)C2)ccc1O (stereo not drawn) | -21.4
15 | C=CCn1c(SCn2nnc3ccccc3c2=O)nnc1-c1ccc(Br)cc1 | -62.7
16 | CC(OC(=O)/C=C/c1ccco1)C(=O)NC1CCCCC1C (stereo not drawn) | -3.2
17 | CCCOc1ccc(Cn2ccnc2)cc1[N+](=O)[O-] | -52.3
18 | COc1ccc(CCNC(=O)Cc2ccc([N+](=O)[O-])cc2)cc1OC | -11.6
19 | O=C(NCCCN1CCOCC1)c1ccc(Br)cc1 | -13.7
20 | COc1ccc(N=c2cc(-c3ccc(OC)cc3)oc3ccccc23)cc1 | 4.41
21 | CCOC(=O)c1cnc2ccc(Br)cc2c1NCCCN1CCOCC1 | -39
22 | CC(C)c1nnc(NC(=O)C2CCCN2C(=O)Nc2cccc(Cl)c2)s1 (stereo not drawn) | -18
23 | Cc1cc(C)nc(N2CCN(C(=O)CCC(=O)Nc3nnc(CC(C)C)s3)CC2)n1 | -6.7

Row | Compound | hERG current change (%, negative = inhibition) at 10uM [%]
24 | COCCNC(=O)COc1ccc(C)c(C)c1 | 3.36
25 | CO/N=C(\C(=O)N[C@@H]1C(=O)N2C(C(=O)[O-])=C(COC(N)=O)CS[C@H]12)c1ccco1.[Na+] | 18.9
26 | COc1ccc(NC(=O)c2sc3ncn(CC(=O)N4CCN(c5ccccn5)CC4)c(=O)c3c2C)c(OC)c1 | 19.5
27 | Cc1cc2nc3n(c2cc1C)CC1CC(C(=O)NCCC(C)C)N(C)C31 (stereo not drawn) | 1.81
28 | O=C(COC(=O)c1cc(S(=O)(=O)N2CCCCC2)ccc1N1CCOCC1)NCCc1ccc(F)cc1 | -25.5
29 | O=[N+]([O-])c1ccc(Cc2cncc(O)c2)cc1 | -17.3
30 | O=C(CSc1nc2ccccc2nc1N1CCOCC1)Nc1ccccc1F | -4.19
31 | C(=C\c1ccccc1)/C=N/Nc1ccc2nncn2n1 | -19.7
32 | COc1ccc(N2C(=O)C3CCCN3C2c2cccc(C)c2)cc1Cl (stereo not drawn) | -31.3
33 | CC(=O)c1ccc(OCC(=O)NCC2(N3CCCCC3)CCCCC2)cc1 | 4.71
34 | CN1CCCN(c2ccc([N+](=O)[O-])cc2)CC1 | -66
35 | CCOc1ccccc1CN1CCN(C/C=C/c2ccc(OC)cc2)CC1CCO (stereo not drawn) | -65
36 | CCCCc1nc(N2CCN(C(=O)c3ccco3)CC2)c(C#N)c2c1CCCC2 | -5.71
37 | Cc1ccc(N2C(=O)CC(Sc3nc(-c4ccccc4)c4cc(Cl)ccc4n3)C2=O)c(C)c1 (stereo not drawn) | 3.36
38 | Cc1ccc(C)c(OC(=O)C2CSC3(C)CCC(=O)N23)c1C (stereo not drawn) | -7.46
39 | CC(C)N1CCN(C(=O)c2ccc([N+](=O)[O-])cc2)CC1 | -39.8
40 | COc1cc(C(=O)NCCSc2ccc(Cl)cc2)cc(OC)c1OC | -3.08
41 | O=C(CCc1ccccc1)NNC(=O)c1ccco1 | 5.99
42 | CCc1cccc(NC(=O)c2ccc3c(=O)n4c(nc3c2)CCCCC4)c1 | -76.6
43 | COc1ccccc1NS(=O)(=O)c1cccc(C(=O)N2CCN(Cc3ccc4c(c3)OCO4)CC2)c1 | -61.4
44 | O=C(NC1CCCCC1)N1CCN(c2ccc(Cl)cc2)CC1 | -27.8
45 | CCOC(=O)c1ccc[n+](CC(=O)Nc2ccccc2OC(F)F)c1.[Cl-] | 4.85
